Assay results published in PubChem BioAssay (EPA / NIEHS).
Results filed as inconclusive are left out. Calls of active or inactive are those of the source. How the source made its calls, unless noted: active means hit-call score of the fitted dose curve at least 0.9, where 1 is the maximum; inconclusive means response in the unintended direction; inactive means score below 0.9.

Columns and labels:
[1] = TOX21_p53_BLA_p2_viability: Viability Assessment in the Tox21 HCT-116 p53 Agonism Beta-lactamase Assay, Phase 2 (AID 2283591);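 further: actives lower the ATP signal meaning cytotoxicity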
Outline: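 Cytotoxicity readout: CellTiter-Glo ATP luminescence, 30 min at room temperature, after the beta-lactamase read. Cells were HCT116 exposed 16 h at 37C to compounds pin-transferred at 217-fold dilution from DMSO stocks.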

[2] = biological target: Cellular tumor antigen p53 (Homo sapiens) (UniProt P04637); assay: TOX21_p53_BLA_p2_ratio: Tox21 HCT-116 p53 Agonism Beta-lactamase Assay, Ratio, Phase 2 (AID 2283592)
Cellular tumor antigen p53 (Homo sapiens), sequence (P04637 whole entry, looked up): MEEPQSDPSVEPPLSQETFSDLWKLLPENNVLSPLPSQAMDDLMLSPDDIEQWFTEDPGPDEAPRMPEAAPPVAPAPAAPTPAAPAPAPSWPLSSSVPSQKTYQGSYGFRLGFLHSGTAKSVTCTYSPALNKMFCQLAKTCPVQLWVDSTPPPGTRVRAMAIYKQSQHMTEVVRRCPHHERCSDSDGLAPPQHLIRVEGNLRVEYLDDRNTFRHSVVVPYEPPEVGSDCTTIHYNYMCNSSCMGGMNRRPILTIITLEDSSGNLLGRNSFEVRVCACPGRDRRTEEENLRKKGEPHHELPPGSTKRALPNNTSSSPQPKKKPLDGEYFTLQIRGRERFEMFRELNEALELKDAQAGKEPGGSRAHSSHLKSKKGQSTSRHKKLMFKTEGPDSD
Outline: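 An inducible beta-lactamase reporter in HCT116 cells signals p53 pathway activation. After 16 h chemical exposure at 37C, cells load CCF4-AM substrate for 2 h at room temperature; activity is the cleaved/uncleaved emission ratio relative to DMSO.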

[3] = TOX21_p53_BLA_p3_viability: Viability Assessment in the Tox21 HCT-116 p53 Agonism Beta-lactamase Assay, Phase 3 (AID 2283593);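 further: cells exposed to compound for 16 h before reading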
Outline: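 Cellular ATP was quantified by CellTiter-Glo luminescence, read after 30 min at room temperature. Beforehand, HCT116 cells (4000/well) received compound 5 h post-seeding, 217-fold diluted from DMSO, then incubated 16 h at 37C.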

[4] = biological target: Cellular tumor antigen p53 (Homo sapiens) (UniProt P04637); assay: TOX21_p53_BLA_p3_ratio: Tox21 HCT-116 p53 Agonism Beta-lactamase Assay, Ratio, Phase 3 (AID 2283596)
Outline: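 HCT116 p53-bla cells (4000/well) given compound in DMSO (217-fold dilution) after 5 h, incubated 16 h at 37C. CCF4-AM substrate 2 h at room temperature; 460/530 nm emission ratio, gain fitted against DMSO.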

[5] = biological target: Cellular tumor antigen p53 (Homo sapiens) (UniProt P04637); assay: TOX21_p53_BLA_p5_ratio: Tox21 HCT-116 p53 Agonism Beta-lactamase Assay, Ratio, Phase 5 (AID 2283599)
Outline: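 Beta-lactamase reporter ratio (blue 460 nm over green 530 nm, 405 nm excitation) after 2 h CCF4-AM loading, in HCT-116 cells exposed 16 h at 37 C to compounds pinned at 217-fold dilution. Increases relative to DMSO baseline scored.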

[6] = biological target: Cellular tumor antigen p53 (Homo sapiens) (UniProt P04637); assay: TOX21_p53_BLA_p4_ratio: Tox21 HCT-116 p53 Agonism Beta-lactamase Assay, Ratio, Phase 4 (AID 2283601)
Outline: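 Signal is the blue/green (460nm/530nm) ratio of cleaved versus uncleaved CCF4-AM substrate, read after 2 h substrate loading. Cells were HCT116 carrying the p53-responsive beta-lactamase reporter, dosed 16 h at 37C, 5% CO2; CellTiter-Glo measured in parallel.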

[7] = TOX21_p53_BLA_p5_viability: Viability Assessment in the Tox21 HCT-116 p53 Agonism Beta-lactamase Assay, Phase 5 (AID 2283600)
Outline: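 Counter-readout for cytotoxicity: ATP-dependent luminescence from CellTiter-Glo, read in the beta-lactamase wells after 30 min at RT, following a 16 h compound exposure at 37C.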

[8] = biological target: Thyroid hormone receptor alpha (Rattus norvegicus) + Thyroid hormone receptor beta (Rattus norvegicus) (UniProt P18113+P63059); assay: TOX21_TR_LUC_GH3_Antagonist_Followup: Tox21 GH3 Thyroid Hormone Receptor Antagonism Luciferase Follow-Up Assay (AID 2283942)
Outline: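 Confirmatory qHTS, antagonist mode: T3 (1.0 nM final) + test cpd, 15 conc, 92 uM–5nM final, GH3 rat pituitary line, 24 h, 37C. Luc reporter, RLU vs DMSO.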

THRA (gene 7067) = THRA (gene 7067) (UniProt P10827); assay: TOX21_TRA_COA_Antagonist_Followup_ratio: Tox21 Thyroid Hormone Receptor alpha Antagonism through Coactivator Recruitment Follow-Up Assay, Ratio (AID 2283953)
THRA (gene 7067), sequence (P10827 whole entry, looked up, the tested form may be a part): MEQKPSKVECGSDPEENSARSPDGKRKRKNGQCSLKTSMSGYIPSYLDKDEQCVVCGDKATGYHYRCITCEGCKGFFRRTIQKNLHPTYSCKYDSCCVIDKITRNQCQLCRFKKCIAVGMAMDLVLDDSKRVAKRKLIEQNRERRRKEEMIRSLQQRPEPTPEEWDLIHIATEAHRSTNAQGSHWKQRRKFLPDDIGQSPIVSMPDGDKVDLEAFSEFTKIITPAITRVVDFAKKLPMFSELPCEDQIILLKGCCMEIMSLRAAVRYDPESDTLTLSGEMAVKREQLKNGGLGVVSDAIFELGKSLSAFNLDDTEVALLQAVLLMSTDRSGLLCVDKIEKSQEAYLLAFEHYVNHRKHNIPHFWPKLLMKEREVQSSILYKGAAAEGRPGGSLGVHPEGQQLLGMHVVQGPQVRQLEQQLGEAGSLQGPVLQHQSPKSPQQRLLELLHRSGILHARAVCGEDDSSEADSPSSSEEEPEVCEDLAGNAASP
Outline: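 520:495 nm emission ratio (excitation 340 nm) reports fluorescein-SRC-2 peptide recruitment to GST-TRα LBD by TR-FRET with Tb anti-GST antibody. Values were normalized to DMSO (0%) and T3 control wells (100%); loss of signal indicated antagonism.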

[9] = biological target: Retinoic acid receptor RXR-alpha (Homo sapiens) (UniProt P19793); assay: TOX21_TR_RXR_BLA_Antagonist_Followup_ratio: Tox21 Thyroid Hormone Receptor beta Retinoid X Receptor alpha (RXRa) Antagonism Beta-lactamase (BLA) Follow-Up Assay, Ratio (AID 2283972)
Retinoic acid receptor RXR-alpha (Homo sapiens), sequence (P19793 whole entry, looked up, the tested form may be a part): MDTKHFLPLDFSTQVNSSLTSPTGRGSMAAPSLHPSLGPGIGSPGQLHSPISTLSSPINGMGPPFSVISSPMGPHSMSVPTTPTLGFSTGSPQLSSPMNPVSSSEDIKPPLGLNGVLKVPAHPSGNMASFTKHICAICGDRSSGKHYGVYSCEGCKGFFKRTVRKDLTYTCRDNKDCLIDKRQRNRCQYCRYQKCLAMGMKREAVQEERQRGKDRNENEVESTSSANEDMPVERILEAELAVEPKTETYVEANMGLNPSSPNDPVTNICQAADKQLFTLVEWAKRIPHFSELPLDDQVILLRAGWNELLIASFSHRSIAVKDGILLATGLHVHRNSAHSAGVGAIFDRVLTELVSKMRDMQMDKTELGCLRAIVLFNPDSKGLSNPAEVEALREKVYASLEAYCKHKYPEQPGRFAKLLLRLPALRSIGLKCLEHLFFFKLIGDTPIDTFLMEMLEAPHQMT
Outline: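 Antagonist mode used GAL4 UAS-driven beta-lactamase in HEK293T cells expressing RXRa, treated for 16 h with compound concentration series. Activity was taken from the blue/green (460:530 nm) ratio of cleaved to uncleaved substrate.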

[10] = TOX21_TR_RXR_BLA_Antagonist_Followup_viability: Viability Assessment in the Tox21 Thyroid Hormone Receptor beta Retinoid X Receptor alpha (RXRa) Antagonism Beta-lactamase (BLA) Follow-Up Assay (AID 2283979)
Outline: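 Follow-up compounds (11 concentrations, triplicate) were incubated 16 h at 37C/5% CO2 with HEK293T RXRa-bla cells seeded at 2,500/well in charcoal-stripped-serum medium. ATP content by CellTiter-Glo luminescence gave viability; curves fitted in both directions against DMSO.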

[11] = UKN5_HCS_SBAD2_cell_viability: Viability Assessment in the University of Konstanz (UKN) Leist Lab Neurite Outgrowth Assay in human iPSC-derived immature Dorsal Root Ganglia Neurons (UKN5) (AID 2284056; active means hit-call score of the fitted dose curve at least 0.9, where 1 is the maximum; inactive means score below 0.9)
Outline: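 iPSC-derived immature peripheral neurons (SBAD2) seeded on Matrigel with CHIR99021, SU5402 and DAPT, dosed 1 h later for 24 h. Viability from Hoechst H-33342 and calcein-AM live staining, high-content imaging; bidirectional fit versus DMSO.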

[12] = UKN5_HCS_SBAD2_neurite_outgrowth: University of Konstanz (UKN) Leist Lab Neurite Outgrowth Assay in human iPSC-derived immature Dorsal Root Ganglia Neurons (UKN5) (AID 2284070; active means hit-call score of the fitted dose curve at least 0.9, where 1 is the maximum; inactive means score below 0.9); settings: actives raise or lower the signal
Outline: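 Read-out: calcein-AM-stained neurite area by high-content imaging, Hoechst H-33342 for viability, after 24 h exposure of iPSC-derived immature dorsal root ganglia neurons. Activity fitted in both directions relative to DMSO baseline.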

[13] = UKN2_HCS_IMR90_neural_migration: University of Konstanz (UKN) Leist Lab Neural Crest Cell Migration Assay in human induced IMR90 Pluripotent Stem Cells (UKN2) (AID 2284204; active means hit-call score of the fitted dose curve at least 0.9, where 1 is the maximum; inactive means score below 0.9); settings: actives raise or lower the signal
Outline: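 Migration of human IMR90-derived neural crest cells into a stopper-defined gap is imaged after 24 h chemical treatment. Activity is fitted bidirectionally relative to DMSO.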

[14] = IUF_NPC1b_proliferation_BrdU_72hr: Leibniz Research Institute for Environmental Medicine (IUF) 72-hour Neural Progenitor Cell Bromodeoxyuridine (BrdU) Proliferation Assay (NPC1b) (AID 2284207; active means hit-call score of the fitted dose curve at least 0.9, where 1 is the maximum; inactive means score below 0.9)
Outline: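 Proliferation of primary human neural progenitor cells: 72 h compound treatment at 37C, 5% CO2, pH 7.2-7.6, in EGF/FGF-containing medium. Readout is BrdU uptake (last 16 h) by chemiluminescent ELISA, normalised to DMSO.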

[15] = IUF_NPC1a_proliferation_area_72hr: Leibniz Research Institute for Environmental Medicine (IUF) 72-hour Neural Progenitor Cell Proliferation Area Assay (NPC1a) (AID 2284208; active means hit-call score of the fitted dose curve at least 0.9, where 1 is the maximum; inactive means score below 0.9)
Outline: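 Proliferation is scored as sphere area gain in primary human fetal neural progenitors treated for 72 h in EGF/FGF-containing medium. Viability, LDH and BrdU readouts come from the same wells.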

[16] = IUF_NPC1_viability_72hr: Viability Assessment at 72 hours in the Leibniz Research Institute for Environmental Medicine (IUF) Neural Progenitor Cell Proliferation Assay (NPC1) (AID 2284209; active means hit-call score of the fitted dose curve at least 0.9, where 1 is the maximum; inactive means score below 0.9)
Outline: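 hNPC spheres, 1/well, EGF+FGF medium, 37C/5% CO2; dosed day 0, 72 h, no re-dosing. Resazurin reduction (alamar blue) fluorescence; DMSO = negative control/baseline; growth-factor-free wells as positive control.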

[17] = UKN2_HCS_IMR90_cell_viability: Viability Assessment in the University of Konstanz (UKN) Leist Lab Neural Crest Cell Migration Assay in human induced IMR90 Pluripotent Stem Cells (UKN2) (AID 2284233; active means hit-call score of the fitted dose curve at least 0.9, where 1 is the maximum; inactive means score below 0.9;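 further: viability of neural crest cells differentiated from IMR90 iPSC measured by calcein-AM fluorescence imaging; cells exposed to compound for 24 h after a 24 h migration phase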)
Outline: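 Human IMR90-derived neural crest cells were allowed to migrate for 24 h into a cell-free zone, then exposed to test chemicals for 24 h. Calcein-AM and Hoechst staining with high-content imaging gave viability, analysed against DMSO baseline.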

[18] = IUF_NPC2c_oligodendrocyte_migration_120hr: Leibniz Research Institute for Environmental Medicine (IUF) 120-hour Neural Progenitor Cell Migration Assay for Oligodendrocyte Migration (NPC2c) (AID 2284297; active means hit-call score of the fitted dose curve at least 0.9, where 1 is the maximum; inactive means score below 0.9;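 further: O4-positive oligodendrocyte migration distance divided by radial glia migration distance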)
Outline: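 Primary hNPC spheres migrating on extracellular matrix, exposed five days to a 7-point dilution series with solvent control. Oligodendrocyte migration was scored by high-content imaging of O4 immunostaining and expressed relative to radial glia distance.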

[19] = IUF_NPC2a_radial_glia_migration_120hr: Leibniz Research Institute for Environmental Medicine (IUF) 120-hour Neural Progenitor Cell Migration Assay for Radial Glia Migration (NPC2a) (AID 2284298; active means hit-call score of the fitted dose curve at least 0.9, where 1 is the maximum; inactive means score below 0.9)
Outline: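 In this multiplexed test, fetal hNPC spheres migrate radially on poly-D-lysine/laminin in N2 medium (37C, 5% CO2, pH 7.2-7.6) under continuous compound exposure over five days. Migration is scored at 120 h from automated Hoechst nuclear imaging.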

[20] = IUF_NPC2a_radial_glia_migration_72hr: Leibniz Research Institute for Environmental Medicine (IUF) 72-hour Neural Progenitor Cell Migration Assay for Radial Glia Migration (NPC2a) (AID 2284299; active means hit-call score of the fitted dose curve at least 0.9, where 1 is the maximum; inactive means score below 0.9)
Outline: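 Primary hNPC spheres, fetal brain GW 16-19, on PDL/laminin; DMEM/F12 3:1 + 1% N2. Compound dosed day 0, 7 conc. + SC, half-medium refresh day 3. 72 h brightfield, migration distance core-to-front (um), 4 directions averaged.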

[21] = IUF_NPC2b_neuronal_migration_120hr: Leibniz Research Institute for Environmental Medicine (IUF) 120-hour Neural Progenitor Cell Migration Assay for Neuron Migration (NPC2b) (AID 2284300; active means hit-call score of the fitted dose curve at least 0.9, where 1 is the maximum; inactive means score below 0.9)
Outline: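 Neurons identified by TUBB3 immunostaining and Hoechst nuclei; migration distance measured automatically on fixed wells at 120 h, normalized to glia migration. Exposure spanned five days of differentiation in N2 medium, seven test concentrations.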

[22] = IUF_NPC3_neuronal_differentiation_120hr: Leibniz Research Institute for Environmental Medicine (IUF) 120-hour Neuronal Differentiation Assay (NPC3) (AID 2284301; active means hit-call score of the fitted dose curve at least 0.9, where 1 is the maximum; inactive means score below 0.9)
Outline: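 Single 0.3 mm neurospheres from human fetal cortex were plated in differentiation medium containing test compound. Medium was half-replaced on day 3. After 120 h cells were fixed, immunostained and imaged, and neuronal fraction was scored against DMSO control.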

[23] = IUF_NPC4_neurite_length_120hr: Leibniz Research Institute for Environmental Medicine (IUF) 120-hour Neuronal Morphology Assay for Neurite Length (NPC4) (AID 2284302; active means hit-call score of the fitted dose curve at least 0.9, where 1 is the maximum; inactive means score below 0.9)
Outline: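 Read-out is mean neurite length in µm of TUBB3-positive neurons, skeletonized from high-content fluorescence images after 120 h. Single 0.3 mm primary human neural progenitor spheres differentiated on poly-D-lysine/laminin under continuous compound exposure; DMSO was baseline.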

[24] = IUF_NPC4_neurite_area_120hr: Leibniz Research Institute for Environmental Medicine (IUF) 120-hour Neuronal Morphology Assay for Neurite Area (NPC4) (AID 2284305)
Outline: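 Neurite area is read out as the mean pixel area, excluding nuclei, of skeletonized TUBB3-positive neurons imaged after 120 h. Primary human neural progenitor spheres differentiated on poly-D-lysine/laminin with compound present from day 0. Activity was referenced to DMSO controls.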

[25] = IUF_NPC2-5_cytotoxicity_72hr: Cytotoxicity Assessment at 72 hours in the Leibniz Research Institute for Environmental Medicine (IUF) Neural Progenitor Cell Migration and Differentiation Assay for Cytotoxicity (NPC2-5) (AID 2284306);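 further: LDH release into supernatant measured by resorufin fluorescence marking membrane damage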
Outline: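 Membrane integrity loss was scored from fluorescence (RFU) of resorufin generated by LDH in culture supernatant, 72 h after dosing. Differentiating human progenitor spheres received seven serial compound concentrations alongside a solvent control.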

[26] = IUF_NPC2-5_cytotoxicity_120hr: Cytotoxicity Assessment at 120 hours in the Leibniz Research Institute for Environmental Medicine (IUF) Neural Progenitor Cell Migration and Differentiation Assay (NPC2-5) (AID 2284307);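 further: LDH released into supernatant as membrane damage marker via resorufin fluorescence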
Outline: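 Fluorescence (RFU) from LDH-driven resazurin reduction in medium supernatants measured loss of membrane integrity after 120 h of compound exposure of differentiating primary human neural progenitor spheres on an extracellular matrix.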

[27] = IUF_NPC2-5_cell_number_120hr: Cell Number Assessment at 120 hours in the Leibniz Research Institute for Environmental Medicine (IUF) Neural Progenitor Cell Migration and Differentiation Assay (NPC2-5) (AID 2284308; active means hit-call score of the fitted dose curve at least 0.9, where 1 is the maximum; inactive means score below 0.9;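 further: count of Hoechst-stained nuclei in migration zone around plated human neural progenitor spheres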)
Outline: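 Cell number is taken as all Hoechst-positive nuclei detected in the area into which cells migrate out of the sphere, scored at 120 h and referenced to DMSO solvent control, which was kept at no more than 0.1%.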

[28] = IUF_NPC2-5_viability_120hr: Viability Assessment at 120 hours in the Leibniz Research Institute for Environmental Medicine (IUF) Neural Progenitor Cell Migration and Differentiation Assay (NPC2-5) (AID 2284312; active means hit-call score of the fitted dose curve at least 0.9, where 1 is the maximum; inactive means score below 0.9)
Outline: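 Alamar blue resorufin fluorescence read after 5 days of differentiation, with compound present from day 0 and replenished at day 3. Primary hNPC spheres on laminin-coated plates, 37C; seven concentrations plus solvent control, fitted against DMSO.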

[29] = IUF_NPC1_cytotoxicity_72hr: Cytotoxicity Assessment at 72 hours in the Leibniz Research Institute for Environmental Medicine (IUF) Neural Progenitor Cell Proliferation Assay (NPC1) (AID 2284332);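 further: rising LDH signal means more cytotoxicity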
Outline: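 Spheres of primary human neural progenitors are plated one per well on day 0 in growth-factor medium and dosed at once. After three days at 37C, supernatant LDH is measured fluorimetrically via resazurin reduction.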

Measured: AC50

COC(=O)[C@@H](N)CCCN/C(N)=N/[N+](=O)[O-]
inactive: [1] | [2] | [3] | [4] | [5] | [6]

O=C(N[C@@H]1N=C(c2ccccc2F)c2cccc3c2N(CC3)C1=O)c1cc2ccccc2[nH]1
active: [6] 26.6 µM
inactive: [1] | [2] | [3] | [4] | [5] | [7] | [8] | THRA (gene 7067) | [9] | [10]

CNC1(c2ccccc2Cl)CCCCC1=O (stereo not drawn)
inactive: [1] | [2] | [3] | [4] | [5] | [7] | [6] | [11] | [12] | [13] | [14] | [15] | [16] | [17] | [18] | [19] | [20] | [21] | [23] | [24] | [25] | [27] | [28] | [29]
active: [22] 74.2 µM | [26] 1.48 µM
